High-throughput results as filed in PubChem.
Only some compounds are listed: those with a hit (about 2% of all), similar ones and a draw of the others.
Shn3 3UTR inh = reduces Shn3 3'UTR luciferase signal in osteoblasts; Clone20 osteoblast Shn3 3'UTR firefly luciferase, 24 h; inhibition, % at 12.5 µM; 360,000 tested, 0.52% active;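 active = mean inhibition of at least 75% with every replicate also reaching 75%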;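 also: 0% = median of neutral control wells and 100% = pilot-screen positive control compound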
KKLEB cytotox = counter-screen for CF NF-kB inhibitors: cytotoxicity; KKLEB CF airway cells viability, ATPlite luminescence, overnight; stronger effect = lower value; cells stimulated with P. aeruginosa culture filtrate; activity change (cytotoxicity), % at 5 µM; 360,000 tested, 0.36% active; AID 602141;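 active = corrected activity change at or below -50% at 5 µM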
LGR2 inh = blocks bursicon-induced cAMP signaling via Drosophila LGR2. AID 720647. HEK293 LGR2, CRE-luciferase, bursicon-stimulated, 4 h. inhibition, % at 9.99 µM. 380,000 tested, 0.35% active;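 active = drop in luminescence signal, shown as inhibition above about 50% in the replicate tests, limit read from the data, passing the limit was not always enough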;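 also: agonist challenge used bursicon conditioned medium at about half maximal strength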
CF NFkB inh = inhibitors of cystic fibrosis induced NF-kB | KKLEB NF-kB-GFP reporter, PAF-induced, GFP fluorescence overnight | inhibition, % at 5 µM | 360,000 tested, 0.86% active | AID 588850;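 active = at least 50% inhibition at 5 µM, scaled per plate between neutral and stimulator controls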;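 also: PAF is a Pseudomonas aeruginosa culture filtrate used as stimulus; plate controls were PAF-stimulated DMSO wells for no effect and unstimulated DMSO wells for full effect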
EWS-Fli inh = blocks EWS/Fli oncoprotein-driven transcription. A673 NR0B1-luciferase reporter, viability-normalised. inhibition, % at 12.6 µM. 350,000 tested, 0.67% active. AID 651661;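 active = mean inhibition of at least 50% after viability correction, with every replicate also passing that limit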;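 also: firefly luciferase signal divided by Alamar Blue viability fluorescence both relative to DMSO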
PAX8 inh HTS = inhibitors of PAX8 transcriptional activity in RMG-I cells; RMG-I TPO-luciferase reporter, SteadyGlo, 24 h; inhibition, % at 12.6 µM; 360,000 tested, 1.2% active; AID 652154;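 active = mean replicate inhibition at least 60% with every replicate also reaching 60%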;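 also: luciferase light reporting Pax8 driven TPO promoter activity; plate controls were median of neutral control wells for no effect and mitoxantrone controls for full effect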
Numbers without * were called inactive; ? = inconclusive; nt = no result given; ! = not confirmed by another sample.

SMILES | Shn3 3UTR inh | KKLEB cytotox | LGR2 inh | CF NFkB inh | EWS-Fli inh | PAX8 inh HTS
COc1cccc(S(=O)(=O)Nc2ccc3c(c2)[C@H]2C[C@@H](CC(=O)N[C@@H](C)c4ccccc4)O[C@H](CO)[C@H]2O3)c1 | nt | nt | -11 | nt | -1 | 13
CNC[C@@H]1OCCCC[C@@H](C)Oc2ccc(NC(=O)Nc3ccc(OC)cc3)cc2C(=O)N([C@H](C)CO)C[C@H]1C | nt | nt | -6 | nt | -7 | -28
COC(=O)c1ccc(C(=O)OC)c(NC(=O)CSc2nc(-c3ccco3)cc(C(F)(F)F)n2)c1 | 42 | -4 | nt | 6 | nt | nt
O=C(Nc1ccccc1F)N1CCCCN2[C@H](CO)[C@@H](c3ccc(C#Cc4ccccc4)cc3)[C@H]2C1 | nt | nt | 25 | nt | nt | 66*
CC1Cc2ccccc2N1C(=S)NC(=O)c1cccc(Br)c1 (stereo unspecified) | -4 | -6 | -19 | -22 | nt | 3
C[C@@H]1CCCCO[C@@H](CN(C)S(=O)(=O)c2cccs2)[C@H](C)CN([C@@H](C)CO)C(=O)c2cc(NC(=O)Nc3ccc(C(F)(F)F)cc3)ccc2O1 | nt | nt | 8 | nt | -6 | 65*
O=C(C[C@@H]1C[C@@H]2c3cc(NC(=O)c4cccnc4)ccc3O[C@@H]2[C@@H](CO)O1)NCCc1ccccc1 | nt | nt | -5 | nt | -3 | 6
C/C(CC(=O)NCc1ccco1)=N\NC(=O)COc1ccc(C)cc1 | 16 | -4 | 13 | 14 | 4 | 65*
CC=Cc1ccc2n(c1=O)C[C@H]1[C@H](CO)[C@@H](C(=O)NCC3CC3)[C@@H]2N1Cc1cccnc1 (mixture of isomers) | nt | nt | 9 | nt | 1 | -34
CO[C@@H]1CN(C)C(=O)c2ccc(NS(C)(=O)=O)cc2OC[C@H](C)N(C(=O)C2CCC2)C[C@H]1C | nt | nt | -1 | nt | -7 | 0
Cn1c(/C=C/c2ccc(Cl)cc2Cl)c([N+](=O)[O-])c(=O)n(C)c1=O | ? | 22 | 56* | 32 | 38 | 45
C[C@@H]1CN([C@@H](C)CO)C(=O)Cc2cc(NS(=O)(=O)c3ccc(Cl)cc3)ccc2O[C@H]1CN(C)S(=O)(=O)c1ccccc1 | nt | nt | 24 | nt | 0 | -23
CC(=O)N1[C@H](CO)[C@H](c2ccc(-c3ccc(F)cc3)cc2)[C@H]1CNC(=O)C1CC1 | nt | nt | 0 | nt | -6 | 5
C[C@H](CO)N1C[C@H](C)[C@H](CN(C)Cc2ccc3c(c2)OCO3)OCCCC[C@H](C)Oc2ccc(NS(=O)(=O)c3ccc(F)cc3)cc2C1=O | nt | nt | 2 | nt | 7 | 19
COc1ccccc1C#Cc1ccc2c(c1)O[C@@H](CN(C)Cc1cccnc1)[C@H](C)CN([C@H](C)CO)S2(=O)=O | nt | nt | nt | nt | 20 | 84*
C[C@H]1CN([C@@H](C)CO)C(=O)c2cc(C#CC(C)(C)O)cnc2O[C@H]1CN(C)C(=O)CN(C)C | nt | nt | 4 | nt | -3 | nt
O=C(c1ccco1)N1CCN(C(=O)c2ccco2)C1=S | -16 | 14 | 83* | 15 | -9 | 21
CC(C)c1cn(CC[C@@H]2CC[C@H](NC(=O)C3CCCC3)[C@H](CO)O2)nn1 | nt | nt | -13 | nt | -2 | 5
O=C(C1CCC1)N1CC(=O)N2[C@H](CO)[C@@H](c3ccc(C#CCc4ccccc4)cc3)[C@@H]2C1 | nt | nt | 4 | nt | 3 | -4
COc1ccc(C2SCC(=O)N2CCc2ccc(OC)c(OC)c2)cc1 (stereo unspecified) | 66 | -18 | -8 | 10 | 54* | 21
CCN1C(=O)CC2CCCC1C2 (stereo unspecified) | 95* | 0 | -8 | 4 | -18 | 7
C[C@@H]1CN([C@@H](C)CO)C(=O)c2cc(NC(=O)c3ccccc3)ccc2O[C@@H](C)CCCCO[C@@H]1CN(C)Cc1ccc(C(F)(F)F)cc1 | 26 | -8 | 15 | 7 | 15 | 77*!
COc1ccc(C(CC(=O)c2ccc(C)cc2)C(C#N)C#N)cc1OC (stereo unspecified) | 60 | -89* | 53* | 102* | nt | nt
N/C(=N\O)c1cn(Cc2ccccc2Cl)c2ccccc12 | 11 | -3 | 9 | -4 | 8 | 6
CC(=NNc1nc2ccccc2o1)c1ncccn1 | 84 | -14 | 4 | 2 | -1 | 74*
SMILES | Shn3 3UTR inh | KKLEB cytotox | LGR2 inh | CF NFkB inh | EWS-Fli inh | PAX8 inh HTS
Cc1ccc(-c2c[n+](CC(=O)c3ccc(Br)cc3)c3n2CCCCC3)cc1 | 43 | 2 | 47 | 3 | 48 | 98*
COc1ccc(NC(=O)CSc2ncnc3c2sc2ccccc23)c(OC)c1 | 5 | -55* | -11 | 53* | nt | 2
COc1cccc(/C=N/NC(=O)c2c(C)nc3ccc(Cl)cn23)c1O | 90* | 0 | 14 | -14 | 4 | 27
C[C@@H]1CN([C@@H](C)CO)S(=O)(=O)c2ccc(C#Cc3ccccc3F)cc2O[C@@H]1CN(C)CC1CC1 | nt | nt | 19 | nt | 25 | nt
C=CCn1nc([N+](=O)[O-])nc1Sc1cccc2cccnc12 | 89* | 7 | nt | -6 | nt | nt
C#CCN(C[C@@H]1[C@@H](OC(=O)NCc2ccccc2F)[C@@H](OC(=O)NCc2ccccc2F)Cn2c(=O)n(CCCCCC)c(=O)n21)S(=O)(=O)c1ccc(C)cc1 | 19 | 6 | -6 | 17 | 9 | 19
CC(=O)Nc1ccc(C(=O)CSc2cc(C)c3cccc(C)c3n2)cc1 | -1 | -1 | 18 | -15 | -3 | 123*
CCCCCN1C=CC(=C2C(=O)c3ccccc3C2=O)C=C1 | 93* | -82* | 104* | -5 | 91* | 99*
O=C(/C=C/c1ccccc1Cl)N1CCOCC1 | -8 | 16 | -26 | -10 | -30 | 4
C[C@H](CO)N1C[C@H](C)[C@@H](CN(C)C(=O)c2ccccc2)Oc2ncc(/C=C/c3ccccc3)cc2C1=O | nt | nt | -11 | nt | 12 | nt
CN(C)C(=O)c1cccc(-c2ccc([C@H]3[C@@H](C#N)N(C(=O)C4CCC4)[C@@H]3CO)cc2)c1 | nt | nt | -6 | nt | 4 | 12
C[C@@H]1CN([C@@H](C)CO)C(=O)c2cc(C#CC3(O)CCCC3)cnc2O[C@H]1CN(C)C(=O)C1CCOCC1 | nt | nt | 4 | nt | -13 | -22
COC(=O)[C@]12CCCCC=C1N(CCC1=CCCCC1)C(=O)[C@H](CC(=O)N1CCN(C(=O)c3ccco3)CC1)C2 | nt | nt | -8 | nt | 3 | 79*
O=C(c1ccco1)N1N=C(c2ccc(Br)cc2)CC1(O)C(F)(F)F (stereo unspecified) | 4 | 0 | 7 | -11 | 5 | 97*
C[C@@H]1CCCCO[C@H](CN(C)C(=O)C2CCCCC2)[C@H](C)CN([C@H](C)CO)C(=O)c2cc(NS(=O)(=O)c3ccc(Cl)cc3)ccc2O1 | nt | nt | 18 | nt | 17 | 67*
Cc1cc(N/N=C\c2ccccc2)nc(-c2ccccc2O)n1 | -36 | -27 | -26 | -25 | nt | -9
Cc1noc(C)c1S(=O)(=O)Nc1ccc2c(c1)CC(=O)N([C@@H](C)CO)C[C@@H](C)[C@@H](CN(C)C)O2 | nt | nt | 3 | nt | -9 | -19
Cc1ccccc1-c1ccc(C2[C@@H]3CN(C(=O)C4CCCC4)C[C@H]2N3)cc1 (stereo partly specified) | nt | nt | -5 | nt | 2 | nt
COc1ccc(S(=O)(=O)Nc2cccc3c2O[C@H](CN(C)S(=O)(=O)c2ccc(OC)cc2)[C@@H](C)CN([C@@H](C)CO)C3=O)cc1 | nt | nt | -10 | nt | nt | -15
COc1ccc(NC(=O)Nc2ccc3c(c2)C(=O)N([C@@H](C)CO)C[C@@H](C)[C@@H](CN(C)Cc2ccc(Cl)c(Cl)c2)OCCCC[C@@H](C)O3)cc1 | nt | nt | 14 | nt | -2 | 75*
